Broadly, the AC50 is the concentration at which the activity in the assay is half-maximal.

Data on 4 compounds can be found in PubChem BioAssay (EPA / NIEHS).

Calls of active or inactive are those of the source. Rule for the calls: active = hit-call score of the fitted dose curve at least 0.9, where 1 is the maximum; inactive = score below 0.9.

Holding throughout (conditions): mRNA level, 48 h; actives raise or lower the signal
Read-out in experiment [1]: Glutathione S-Transferase (GSTA2), GSTA2 (gene 2939)
As to the kind of experiment: LTEA_HepaRG_GSTA2: Life Technologies and Expression Analysis (LTEA) Assay for Glutathione S-Transferase (GSTA2) using HepaRG (AID 2283497). The procedure, abridged:
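Human HepaRG cells, plated 48 h, then exposed in serum-free induction medium for 48 h to eight half-log concentrations up to 100 uM in 0.5% DMSO, duplicate. GSTA2 mRNA by qRT-PCR, normalized to ACTB/GAPDH/POLR2A; bidirectional fit versus DMSO.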

Read-out in experiment [2]: Glutamate-cysteine ligase catalytic (GCLC), GCLC (gene 2729)
As to the kind of experiment: LTEA_HepaRG_GCLC: Life Technologies and Expression Analysis (LTEA) Assay for Glutamate-cysteine ligase catalytic (GCLC) using HepaRG (AID 2283498). The procedure, abridged:
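Differentiated human HepaRG cells, plated 48 h then switched to serum-free induction medium, were exposed in duplicate for 48 h to 8 half-log concentrations topping at 100 uM in 0.5% DMSO. GCLC mRNA was quantified by qRT-PCR against ACTB, GAPDH and POLR2A.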

Read-out in experiment [3]: growth arrest and DNA damage 45 (GADD45G), GADD45G (gene 10912)
Kind of experiment: LTEA_HepaRG_GADD45G: Life Technologies and Expression Analysis (LTEA) Assay for growth arrest and DNA damage 45 (GADD45G) using HepaRG (AID 2283499). Summed up:
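Differentiated human HepaRG cells, 48 h post-plating, exposed 48 h in serum-free induction medium to 8 half-log concentrations (top 100 uM, 0.5% DMSO) in duplicate. GADD45G mRNA measured by Fluidigm TaqMan qRT-PCR, normalized to ACTB, GAPDH, POLR2A; bidirectional fit versus DMSO.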

Read-out in experiment [4]: Heat shock 70 kDa protein 1 (HSPA1A), gene 3303
Kind of experiment: LTEA_HepaRG_HSPA1A: Life Technologies and Expression Analysis (LTEA) Assay for Heat shock 70 kDa protein 1 (HSPA1A) using HepaRG (AID 2283502). Summed up:
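Human HepaRG cells in serum-free induction medium were exposed in duplicate for 48 h to 8 half-log concentrations, highest 100 uM, in 0.5% DMSO. HSPA1A mRNA read by TaqMan qRT-PCR, normalized to ACTB, GAPDH, POLR2A, fitted bidirectionally against DMSO.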

Read-out in experiment [5]: Hypoxia-inducible factor 1-alpha (Homo sapiens) (UniProt Q16665)
Kind of experiment: LTEA_HepaRG_HIF1A: Life Technologies and Expression Analysis (LTEA) Assay for Hypoxia-inducible factor 1 (HIF1A) Trancription factor using HepaRG (AID 2283503). Summed up: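 Differentiated HepaRG cells in serum-free induction medium exposed 48 h, in duplicate, to 8-point half-log series from 100 uM in 0.5% DMSO. HIF1A mRNA measured by TaqMan qRT-PCR, normalized to ACTB/GAPDH/POLR2A, fitted bidirectionally versus DMSO.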

Read-out in experiment [6]: 3-Hydroxy-3-Methylglutaryl-CoA Synthase 2 (HMGCS2), HMGCS2 (gene 3158)
As to the kind of experiment: LTEA_HepaRG_HMGCS2: Life Technologies and Expression Analysis (LTEA) Assay for 3-Hydroxy-3-Methylglutaryl-CoA Synthase 2 (HMGCS2) using HepaRG (AID 2283504). The procedure, abridged:
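Human HepaRG cells in serum-free induction medium were exposed in duplicate for 48 h to 8-point half-log series from 100 uM top in 0.5% DMSO. HMGCS2 mRNA measured by TaqMan qRT-PCR, normalised to ACTB, GAPDH, POLR2A; bidirectional fit versus DMSO.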

Read-out in another experiment: HGF (gene 3082)
Kind of experiment: LTEA_HepaRG_HGF: Life Technologies and Expression Analysis (LTEA) Assay for Hepatocyte Growth Facto (HGF) using HepaRG (AID 2283505). The procedure, abridged: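 Differentiated HepaRG cells in serum-free induction medium exposed 48 h in duplicate, 8 half-log concentrations from 100 uM in 0.5% DMSO. HGF mRNA by qRT-PCR, normalised to ACTB, GAPDH, POLR2A; bidirectional fitting.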

Read-out in experiment [7]: Insulin Like Growth Factor 1 (IGF1), IGF1 (gene 3479)
Kind of experiment: LTEA_HepaRG_IGF1: Life Technologies and Expression Analysis (LTEA) Assay for Insulin Like Growth Factor 1 (IGF1) using HepaRG (AID 2283506). The procedure, abridged:
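Differentiated HepaRG cells in serum-free induction medium, exposed 48 h in duplicate to 8 half-log concentrations up to 100 uM in 0.5% DMSO. IGF1 mRNA by Fluidigm qRT-PCR, normalised to ACTB, GAPDH and POLR2A.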

Read-out in experiment [8]: Intercellular Adhesion Molecule 1 (ICAM1), ICAM1 (gene 3383)
Kind of experiment: LTEA_HepaRG_ICAM1: Life Technologies and Expression Analysis (LTEA) Assay for Intercellular Adhesion Molecule 1 (ICAM1) using HepaRG (AID 2283507). The procedure, abridged: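 Differentiated human HepaRG cells in serum-free induction medium exposed 48 h in duplicate to 8 half-log concentrations (top 100 uM, 0.5% DMSO). ICAM1 mRNA quantified by TaqMan qRT-PCR, normalized to ACTB, GAPDH and POLR2A; bidirectional fitting versus DMSO.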

Read-out in experiment [9]: Insulin-like growth factor-binding protein 1 (IGFBP1), IGFBP1 (gene 3484)
As to the kind of experiment: LTEA_HepaRG_IGFBP1: Life Technologies and Expression Analysis (LTEA) Assay for Insulin-like growth factor-binding protein 1 (IGFBP1) using HepaRG (AID 2283508). The procedure, abridged: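 HepaRG cells, plated 48 h then switched to serum-free induction medium, exposed in duplicate for 48 h to 8-point half-log series from 100 uM in 0.5% DMSO. mRNA measured by qRT-PCR, normalized to ACTB/GAPDH/POLR2A; bidirectional fit versus DMSO.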

Read-out in experiment [10]: Interleukin 6 (IL6), IL6 (gene 3569)
As to the kind of experiment: LTEA_HepaRG_IL6: Life Technologies and Expression Analysis (LTEA) Assay for Interleukin 6 (IL6) using HepaRG (AID 2283509). Summed up: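 Differentiated human HepaRG cells, plated 48 h then switched to serum-free induction medium, were exposed in duplicate for 48 h to eight half-log concentrations up to 100 uM in 0.5% DMSO. IL6 mRNA measured by qRT-PCR, normalized to ACTB/GAPDH/POLR2A.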

Read-out in experiment [11]: Interleukin 6 Receptor (IL6R), IL6R (gene 3570)
Kind of experiment: LTEA_HepaRG_IL6R: Life Technologies and Expression Analysis (LTEA) Assay for Interleukin 6 Receptor (IL6R) using HepaRG (AID 2283510). The procedure, abridged: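 Differentiated HepaRG cells, plated 48 h, then exposed in duplicate for 48 h in serum-free induction medium to 8 half-log concentrations (top 100 uM, 0.5% DMSO). IL6R mRNA measured by TaqMan qRT-PCR, normalized to ACTB/GAPDH/POLR2A; bidirectional fit vs DMSO.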

Read-out in experiment [12]: Potassium channel subfamily K member 1 (KCNK1), KCNK1 (gene 3775)
As to the kind of experiment: LTEA_HepaRG_KCNK1: Life Technologies and Expression Analysis (LTEA) Assay for Potassium channel subfamily K member 1 (KCNK1) using HepaRG (AID 2283511). Summed up:
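Differentiated human HepaRG cells in serum-free induction medium were exposed in duplicate for 48 h to 8 half-log concentrations up to 100 uM in 0.5% DMSO. KCNK1 mRNA was measured by TaqMan qRT-PCR, normalized to ACTB, GAPDH and POLR2A, and fitted bidirectionally versus DMSO.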

Read-out in experiment [13]: Keratin 19 (KRT19), KRT19 (gene 3880)
As to the kind of experiment: LTEA_HepaRG_KRT19: Life Technologies and Expression Analysis (LTEA) Assay for Keratin 19 (KRT19) using HepaRG (AID 2283512). Summed up: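 Differentiated HepaRG cells in serum-free induction medium, exposed 48 h in duplicate to 8 half-log concentrations up to 100 uM in 0.5% DMSO. KRT19 mRNA by qRT-PCR, normalized to ACTB, GAPDH, POLR2A; bidirectional fit vs DMSO.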

Read-out in experiment [14]: JUN Transcription Factor, JUN (gene 3725)
Kind of experiment: LTEA_HepaRG_JUN: Life Technologies and Expression Analysis (LTEA) Assay for JUN Transcription Factor using HepaRG (AID 2283513). The procedure, abridged:
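HepaRG cells, 48 h post-plating, exposed 48 h in serum-free induction medium to 8-point half-log series (top 100 uM, 0.5% DMSO), duplicate; mRNA by qRT-PCR (TaqMan, Fluidigm), normalized to ACTB/GAPDH/POLR2A; bidirectional fit vs DMSO.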

Read-out in experiment [15]: Lipase C (LIPC), LIPC (gene 3990)
Kind of experiment: LTEA_HepaRG_LIPC: Life Technologies and Expression Analysis (LTEA) Assay for Lipase C (LIPC) using HepaRG (AID 2283514). The procedure, abridged: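 Differentiated human HepaRG cells in serum-free induction medium were exposed in duplicate for 48 h to eight concentrations (top 100 uM, half-log steps, 0.5% DMSO). LIPC mRNA was quantified by TaqMan qRT-PCR, normalized to ACTB, GAPDH and POLR2A, with bidirectional fitting versus DMSO.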

Read-out in experiment [16]: Lipoprotein lipase (LPL), LPL (gene 4023)
As to the kind of experiment: LTEA_HepaRG_LPL: Life Technologies and Expression Analysis (LTEA) Assay for Lipoprotein lipase (LPL) using HepaRG (AID 2283515). Summed up: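 Differentiated human HepaRG cells in serum-free induction medium were exposed in duplicate for 48 h to eight half-log concentrations (top 100 uM) in 0.5% DMSO. LPL mRNA was quantified by TaqMan qRT-PCR, normalized to ACTB, GAPDH and POLR2A.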

Read-out in experiment [17]: MicroRNA 122 (MIR122), gene 406906
As to the kind of experiment: LTEA_HepaRG_MIR122: Life Technologies and Expression Analysis (LTEA) Assay for MicroRNA 122 (MIR122) using HepaRG (AID 2283516). Note: the transcript read is the microRNA miR-122. The procedure, abridged: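 Differentiated human HepaRG cells in serum-free induction medium exposed 48 h to 8 half-log concentrations from 100 uM in 0.5% DMSO, duplicate. MIR122 quantified by Fluidigm TaqMan qRT-PCR, normalised to ACTB, GAPDH, POLR2A; fold change fitted bidirectionally versus DMSO.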

Hypoxia-inducible factor 1-alpha (Homo sapiens), sequence (Q16665 whole entry, looked up): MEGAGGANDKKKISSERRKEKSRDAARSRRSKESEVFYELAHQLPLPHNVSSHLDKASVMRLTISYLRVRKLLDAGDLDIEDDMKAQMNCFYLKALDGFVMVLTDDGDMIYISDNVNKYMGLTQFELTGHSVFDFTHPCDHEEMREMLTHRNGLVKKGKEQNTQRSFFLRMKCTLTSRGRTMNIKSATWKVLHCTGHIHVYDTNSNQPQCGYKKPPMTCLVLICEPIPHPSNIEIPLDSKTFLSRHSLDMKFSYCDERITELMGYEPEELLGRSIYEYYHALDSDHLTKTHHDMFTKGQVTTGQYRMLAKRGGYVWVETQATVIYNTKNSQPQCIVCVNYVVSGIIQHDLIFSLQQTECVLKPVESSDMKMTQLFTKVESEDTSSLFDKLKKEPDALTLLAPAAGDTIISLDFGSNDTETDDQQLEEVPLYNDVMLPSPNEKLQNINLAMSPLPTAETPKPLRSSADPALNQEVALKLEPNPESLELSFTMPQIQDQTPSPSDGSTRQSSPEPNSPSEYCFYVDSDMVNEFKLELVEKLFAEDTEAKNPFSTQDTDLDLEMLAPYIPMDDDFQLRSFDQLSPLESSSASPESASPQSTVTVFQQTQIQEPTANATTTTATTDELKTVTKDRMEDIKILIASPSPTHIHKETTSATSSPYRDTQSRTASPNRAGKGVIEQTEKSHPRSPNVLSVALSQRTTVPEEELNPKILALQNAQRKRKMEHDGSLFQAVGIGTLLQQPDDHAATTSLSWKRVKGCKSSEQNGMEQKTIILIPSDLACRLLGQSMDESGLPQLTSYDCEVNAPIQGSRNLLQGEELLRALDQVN

Take `CC(C)c1cccc(C(C)C)c1`: the compound was called inactive in experiment [1], in experiment [2], in [3], in [4], in experiment [5] and in experiment [6]. Further, the compound was classed as inactive (with HGF (gene 3082); in [7]; in experiment [8]; in experiment [9]; in experiment [10]; in experiment [11]). The result in experiment [12], in experiment [13], in experiment [14], in experiment [15], in experiment [16] and in experiment [17] was inactive.

For the compound `OCC(O)CO`, the outcome in experiment [1], in [2], in experiment [3], in experiment [4], in [5] and in experiment [6] was inactive. Further, the compound was classed as inactive (with HGF (gene 3082); in [7]; in experiment [8]; in experiment [9]; in [10]; in experiment [11]). In addition, the outcome in [13], in experiment [14], in [15], in [16] and in experiment [17] was inactive.

With `NC(=Nc1ccccc1)Nc1ccccc1`, the compound was classed as inactive in experiment [1], in experiment [2], in experiment [3], in experiment [4], in experiment [5] and in experiment [6]. The result (in the experiment with HGF (gene 3082); in experiment [7]; in experiment [8]; in [10]; in experiment [11]; in experiment [12]) was inactive. Also, the result in [13], in experiment [14], in experiment [15], in experiment [16] and in experiment [17] was inactive. In addition, the AC50 in experiment [9] was 13.2 µM (active).

In the case of `Cc1cn([C@H]2C=C[C@@H](CO)O2)c(=O)[nH]c1=O`, the outcome (in experiment [1]; in experiment [2]; in experiment [3]; in experiment [4]; in experiment [6]; in the experiment with HGF (gene 3082)) was inactive. Also, the call in experiment [7], in experiment [8], in [9], in experiment [10], in experiment [11] and in [12] was inactive. The outcome in experiment [13], in [14], in [15], in experiment [16] and in experiment [17] was inactive.
